# Several values for one entry are separate records, joined by “and”; a condition that tells them apart may be missing. Equal entries are not always repeated. About 83,000 compounds went through this panel and 20% of them were active in at least one assay; those are over-represented in the sample as a whole.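 96-well plates, one dose, 48 hours. Percent growth reported; active if below 10.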 Activity calls are given as the source filed them.
# Tested on: MDA-MB-468 breast
# Test: NCI-60 one-dose screen, 48 h (100 = growth as untreated, 0 = no growth, -100 = all killed)
# Conditions: 10 µM unless noted
row,Compound,growth
1,CCOc1ccc(Nc2nc(-c3c(C)nc4ncccn34)cs2)cc1,30.2% (inactive)
2,COc1cc2c(cc1OC)-c1c(oc3c4c(ccc3c1=O)OC(C)(C)C=C4)CO2,19.2% (inactive)
3,N#CC[C@H](C1CCCC1)n1cc(-c2ncnc3[nH]ccc23)cn1,71.3% (inactive)
4,CC(C)(C)CC(C)(C)c1ccc(OCCSC(=N)N)cc1,-23.9% (active)
5,Cc1nn(-c2ccccc2)c(Oc2c(Cl)cccc2Cl)c1/C=N/N=c1\sc2ccccc2n1C,39.7% (inactive)
6,O=C(O)C1CSCN1 (stereo not given),114% (inactive) and 95.5% (inactive)
7,C[C@]12CCC(=O)C=C1CC[C@H]1[C@@H]3C[C@@H](O)[C@](O)(C(=O)CO)[C@@]3(C)C[C@H](O)[C@@]12F,128% (inactive)
8,O=C(Nc1ccc2[nH]c3ccccc3c2c1)c1ccccc1Cl,44.8% (inactive)
9,Clc1cccc(Cl)c1CSc1nc2ccccc2n2cccc12,18.9% (inactive)
10,N#CC1C(=N)Cc2ccccc2-c2ccccc21 (stereo not given),9.26% (active)
11,NCCCNc1nc2ccccc2c2c(=O)c3cc(F)cc(Cl)c3sc12,73.4% (inactive)
12,COc1ccc(Cn2c(NCCN=C(N)N)nc(=O)n(Cc3ccc(F)cc3)c2=O)cc1,56.7% (inactive) and 33.4% (inactive)
13,C=CCOc1cccc(/C=C2\SC(=S)N(C3CC(=O)N(c4ccc(Br)cc4)C3=O)C2=O)c1 (stereo not given),111% (inactive)
14,C[C@]12CCc3nc(Nc4ccccc4)sc3C1=CC[C@@H]1[C@@H]2CC[C@]2(C)/C(=N/NC(N)=S)CC[C@@H]12,14.9% (inactive)
15,O=S(=O)(NCl)c1ccccc1,108% (inactive)
16,COc1ccc(/C=c2\sc3n(c2=O)NC2C(N=3)N(C)C(=O)N2C)cc1 (stereo not given),99% (inactive)
17,COc1ccc(S(=O)(=O)Nc2ccc(OCc3nnc(-c4ccc(Cl)cc4)o3)c(F)c2)cc1,15.2% (inactive)
18,Clc1ccc2[nH]c3c(NCCCN4CCOCC4)ncnc3c2c1,33.7% (inactive)
19,C#C[C@]1(O)CC[C@H]2[C@@H]3CC=C4c5sc(-c6ccc(OC)cc6)nc5CC[C@]4(C)[C@H]3CC[C@@]21C,71.6% (inactive)
20,FCOC(C(F)(F)F)C(F)(F)F,108% (inactive)

row,Compound,growth
1,O=C(C[n+]1cccc(Br)c1)c1ccc2c(c1)CCCC2,94% (inactive)
2,COc1cc2c3c(n(CCCN4CCCCC4)c(=O)c2cc1OC)-c1cc2c(cc1C3=O)OCO2,-84% (active)
3,CC(=O)OC1C=CC(OC(C)=O)O1 (stereo not given),101% (inactive)
4,O=C1/C(=C\c2ccccc2)CN(C(=O)c2ccccc2F)C/C1=C\c1ccccc1,-72.4% (active)
5,COc1ccc(/C=C2\SC(=S)N(CCCN3CCOCC3)C2=O)c(OC)c1,87.4% (inactive)
6,COc1ccc(C2=Cc3ccc(OC(C)=O)cc3OC2)cc1,67.4% (inactive)
7,CC(=O)O[C@H]1C[C@@H]2C(C)(C)C(=O)CC[C@@]2(C)c2ccc(C(C)C)cc21,105% (inactive)
8,CCOC(=O)c1nn(-c2ccccc2)c(=O)c2c(N)c(C#N)c(-c3cccs3)cc12,69.9% (inactive)
9,Cc1ccc(/C=C/C(=O)C(=O)/C=C/c2ccc(C)cc2)cc1,110% (inactive)
10,CNc1ccc(CSc2ccc(Cl)cc2)cc1,78.5% (inactive)
11,Cc1ccc(C)c2c1C(O)(C#Cc1ccccc1)c1ccccc1C2(O)C#Cc1ccccc1 (stereo not given),58.1% (inactive)
12,COc1ccc2c(c1)c(-c1nnc(N)nc1-c1cn(C)c3ccccc13)cn2C,78.8% (inactive)
13,Nc1ccc(N=Nc2ccccc2)cc1[N+](=O)[O-],-6.35% (active)
14,CC(=O)NC(N)=S,109% (inactive)
15,CC(C)Cc1cc(CNC(=O)C2[C@H]3CN(C(=O)c4ccccc4)C[C@@H]23)nn1-c1ccccc1 (stereo not given in full),88.9% (inactive)
16,COc1ccc(Nc2nc(-c3cc(O)c(C)c(C)c3O)cs2)cc1,-6.65% (active)
17,CCN(CC)C(=O)C1=C(C)NC(=O)NC1c1ccc2c(c1)OCO2 (stereo not given),112% (inactive)
18,Cn1cc(-c2nn3cc(-c4cccnc4)nc3s2)c2ccccc21,-2.67% (active)
19,CCN1C(=O)N(CC)C2SC(N/N=C/c3ccccc3F)=NC21 (stereo not given),40.4% (inactive)
20,CC(/C=N/NC(N)=S)Cc1ccc(C(C)C)cc1 (stereo not given),42.1% (inactive)

# From PubChem BioAssay (NCI)
